AF4-AF9 inh – MLL-AF4/AF9 protein interaction inhibition. P42568. AID 651704. AlphaScreen, biotin-AF4 peptide binding to FLAG-AF9. inhibition, % at 10 µM. actives 0.47% (n = 350,000);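 active = every replicate reaching a set inhibition limit, whatever the replicate mean, cut at about 25% in these data; inconclusive = mean inhibition reaches that limit but some replicates miss it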;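 also: 0% = plate neutral control median and 100% = total signal loss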
RAD54 inh – blocks human RAD54 Holliday junction branch migration; Q92698; FAM/BHQ fluorescence; inhibition, % at 10.4 µM; actives 0.14% (n = 360,000);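 active = mean normalized replicate activity at least 40 and at least half of replicates scoring 40 or more; inconclusive = only one of the two criteria met; inactive = mean below 40 and under half of replicates reaching 40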;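 also: 0% = median of neutral control wells and 100% = median of positive control wells; inhibitors cause a drop in the FAM fluorescence signal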
Target sequence (Q92698 whole entry, looked up): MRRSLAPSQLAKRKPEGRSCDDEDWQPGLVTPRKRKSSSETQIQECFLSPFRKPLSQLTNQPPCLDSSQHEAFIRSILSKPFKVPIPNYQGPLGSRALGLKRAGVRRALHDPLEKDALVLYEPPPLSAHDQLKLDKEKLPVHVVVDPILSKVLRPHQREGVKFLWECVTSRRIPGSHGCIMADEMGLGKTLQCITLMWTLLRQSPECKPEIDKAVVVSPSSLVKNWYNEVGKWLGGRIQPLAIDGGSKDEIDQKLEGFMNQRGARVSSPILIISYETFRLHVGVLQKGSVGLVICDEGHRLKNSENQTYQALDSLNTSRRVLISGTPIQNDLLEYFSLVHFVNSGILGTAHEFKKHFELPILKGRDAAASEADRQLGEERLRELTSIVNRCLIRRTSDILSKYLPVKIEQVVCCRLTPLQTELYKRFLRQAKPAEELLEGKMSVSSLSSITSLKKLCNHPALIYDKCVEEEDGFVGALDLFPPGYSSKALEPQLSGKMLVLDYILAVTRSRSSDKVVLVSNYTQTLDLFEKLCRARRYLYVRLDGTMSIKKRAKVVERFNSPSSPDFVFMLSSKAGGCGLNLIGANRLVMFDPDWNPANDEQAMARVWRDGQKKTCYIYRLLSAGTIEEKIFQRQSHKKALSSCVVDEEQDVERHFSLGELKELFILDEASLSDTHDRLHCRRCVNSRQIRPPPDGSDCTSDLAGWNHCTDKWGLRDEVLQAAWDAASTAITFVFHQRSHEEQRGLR
dFosB act-1 – activators of mouse delta FosB homodimer | P13346 | purified delta FosB, TAMRA-CDK5 oligo fluorescence polarization; percent of positive-control signal above neutral wells | activation, % at 25 µM | actives 0.99% (n = 340,000);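 active = mean activation above about 17%, with every replicate also reaching it, limit read from the data, passing the limit was not always enough; inconclusive = only one of the two conditions met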
RAD52 anneal inh – RAD52 (human) annealing inhibition; recombinant RAD52 DNA annealing, FRET fluorescence; inhibition, % at 18.7 µM; actives 0.46% (n = 360,000); AID 651710;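 active = every replicate showing at least 50% inhibition; inconclusive = mean inhibition at least 50% but not in every replicate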
INS-1E GSIS act – GLuc luminescence reporter in INS-1E cells, primary screen for activators of glucose-dependent secretion of insulin; actives 0.61% (n = 370,000); activation, % at 16.6 µM; INS-1E GLuc reporter insulin secretion, 2-3 h; AID 743287;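 active = lowest replicate activation of at least 40%, so every replicate reaches that level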;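 also: 0% = median of neutral control wells and 100% = median of IBMX positive control wells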
DENV2 CPE rescue – protects cells from dengue virus 2 cytopathic effect; DENV2-infected cells, cytopathic effect rescue, plate reader; CPE inhibition, % at 9.99 µM; actives 1.7% (n = 350,000); in the data active = CPE inhibition above about 20%, passing the limit was not always enough; inconclusive = no clear call, values can overlap the other calls; tested in BHK-21 cells;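 also: 0% = median of neutral control wells and 100% = median of positive control wells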
dFosB act-2 – delta FosB (mouse) homodimer activation | purified delta FosB, TAMRA-CDK5 oligo fluorescence polarization; normalised: neutral wells 0, positive control 100 | activation, % at 24.9 µM | shares compounds with dFosB act-1 | 2,400 tested, under 10 active;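 active = highest replicate activation at or above 34% and every replicate reaching that threshold; inconclusive = meets only one of the two criteria; inactive = meets neither criterion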;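 also: higher polarization means more probe DNA bound by delta FosB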
Starred values were filed as active, the others as inactive. Sampled rows, rich in hits. Any-hit rate of the full collection: about 3.1%.

Screening C[C@H]1CN([C@@H](C)CO)C(=O)c2cc(NC(=O)Nc3cccc4ccccc34)ccc2O[C@@H]1CN(C)Cc1ccc(-c2ccccc2)cc1 returned AF4-AF9 inh 4, RAD54 inh -3, dFosB act-1 38*, RAD52 anneal inh 1, INS-1E GSIS act 0, DENV2 CPE rescue -8 and dFosB act-2 1.
For C[C@H](CO)N1C[C@H](C)[C@H](CN(C)C(=O)CCC(F)(F)F)OCCCC[C@H](C)Oc2ccc(NS(=O)(=O)c3cccs3)cc2C1=O the results were RAD54 inh -13, INS-1E GSIS act -2 and DENV2 CPE rescue 18.
Cc1cc(C)cc(NC(=O)Cn2nnc(C(=O)NCc3ccccc3Cl)c2N)c1 was read as AF4-AF9 inh 0, RAD54 inh -2, dFosB act-1 41*, RAD52 anneal inh -17, INS-1E GSIS act 0, DENV2 CPE rescue -3 and dFosB act-2 0.
For COc1ccc(Cl)cc1NC(=O)c1cc(-c2ccco2)on1 the results were AF4-AF9 inh 3, RAD54 inh -7, dFosB act-1 10, RAD52 anneal inh -19, INS-1E GSIS act -22 and DENV2 CPE rescue 5.
`COc1ccc(Cn2c(=S)[nH]c3cc(C(=O)NCc4cccnc4)ccc3c2=O)cc1` gave AF4-AF9 inh -5, dFosB act-1 24*, RAD52 anneal inh -1, INS-1E GSIS act -10, DENV2 CPE rescue -4 and dFosB act-2 1.
Screening O=C(Cn1cnc2c(oc3ccccc32)c1=O)NCCc1ccccc1 returned RAD54 inh 12, dFosB act-1 61* and dFosB act-2 -3.
`COc1ccc(NC(=O)Cn2cc(C#N)c3ccccc32)cc1` gave AF4-AF9 inh 1, dFosB act-1 42*, RAD52 anneal inh -19, INS-1E GSIS act 2, DENV2 CPE rescue -4 and dFosB act-2 2.
CCCCNC(=O)CCn1c(=O)c2ccccc2n(Cc2ccc(F)cc2)c1=O was read as AF4-AF9 inh 7, dFosB act-1 5, RAD52 anneal inh -5, INS-1E GSIS act 21 and DENV2 CPE rescue 1.
For Cc1ccccc1/C=N/Nc1ccnc2cc(Cl)ccc12 the results were AF4-AF9 inh -9, RAD54 inh 0, dFosB act-1 38*, RAD52 anneal inh -16, DENV2 CPE rescue -1 and dFosB act-2 1.
Screening CCCC(=O)Nc1ccc2c(c1)C(=O)N(C)C[C@H](OC)[C@@H](C)CN(Cc1ccc(-c3ccccn3)cc1)[C@@H](C)CO2 returned AF4-AF9 inh 0, RAD54 inh -5, RAD52 anneal inh 14, INS-1E GSIS act -39 and DENV2 CPE rescue 13.
C[C@@H]1CN([C@@H](C)CO)C(=O)c2cc(NS(=O)(=O)c3ccc(F)cc3)ccc2O[C@@H]1CN(C)C was read as AF4-AF9 inh -1, RAD54 inh -4, RAD52 anneal inh 4, INS-1E GSIS act 39 and DENV2 CPE rescue 11.
`COc1ccc(-n2nnc3c(=O)n(CC(=O)Nc4ccc5c(c4)OCCO5)cnc32)cc1OC` gave AF4-AF9 inh -3, RAD54 inh 10, dFosB act-1 49*, RAD52 anneal inh -16, INS-1E GSIS act 24, DENV2 CPE rescue 9 and dFosB act-2 1.
C[C@@H]1CN([C@@H](C)CO)C(=O)c2cc(C3=CCCC3)cnc2O[C@H]1CN(C)C(=O)CN(C)C was read as AF4-AF9 inh -1, RAD54 inh -1, RAD52 anneal inh 2, INS-1E GSIS act 2 and DENV2 CPE rescue -9.
Screening CC(C)C[C@@H](CN1CCCC1CN1C(=S)NC[C@@H]1Cc1ccc(O)cc1)N1C[C@H](Cc2ccc(O)cc2)N(CC2CCCCCC2)C1=S (stereo partly drawn) returned AF4-AF9 inh 10, RAD54 inh 0, dFosB act-1 21*, RAD52 anneal inh -17, INS-1E GSIS act -4, DENV2 CPE rescue 41* and dFosB act-2 2.
`C[C@@H]1CN([C@@H](C)CO)C(=O)c2cccc(NC(=O)C3CC3)c2O[C@H]1CN(C)S(=O)(=O)c1ccc(Cl)cc1` gave AF4-AF9 inh -2, RAD54 inh -4, RAD52 anneal inh 9, INS-1E GSIS act 21 and DENV2 CPE rescue 18.
For COc1cccc(CNC(=O)[C@@H]2[C@@H](CO)[C@@H]3Cn4c(ccc(-c5ccncc5)c4=O)[C@@H]3N2C)c1 the results were AF4-AF9 inh 0, RAD54 inh 2, RAD52 anneal inh -18, INS-1E GSIS act -4 and DENV2 CPE rescue -6.
`C[C@H](CO)N1C[C@H](C)[C@H](CN(C)C(=O)C2CCC2)Oc2cc(Br)ccc2S1(=O)=O` gave INS-1E GSIS act 1.
For COc1cccc(OCCNC(=O)Nc2cc(F)c(F)cc2Cl)c1 the results were AF4-AF9 inh -2, RAD54 inh 1, dFosB act-1 74*, RAD52 anneal inh 0, INS-1E GSIS act -8, DENV2 CPE rescue 5 and dFosB act-2 -1.
For CC(=O)n1cc(/C=N/NC(=O)c2ccccc2O)c2ccccc21 the results were AF4-AF9 inh 0, RAD54 inh 4, dFosB act-1 29*, RAD52 anneal inh -31, INS-1E GSIS act 2, DENV2 CPE rescue -4 and dFosB act-2 3.
Screening C[C@H]1CN([C@@H](C)CO)C(=O)Cc2cc(NS(=O)(=O)c3ccccc3)ccc2O[C@@H]1CN(C)Cc1ccc(C(=O)O)cc1 returned AF4-AF9 inh -2, RAD52 anneal inh -1, INS-1E GSIS act 10 and DENV2 CPE rescue -2.
For C[C@H](NC(=O)C[C@H]1C=C[C@@H](NC(=O)C2CCC2)[C@@H](CO)O1)c1ccccc1 the results were AF4-AF9 inh 0, RAD54 inh 9, RAD52 anneal inh 3, INS-1E GSIS act -7 and DENV2 CPE rescue -7.
`NC(=O)c1ccc(NC(=O)CNC(=O)c2sc3ccccc3c2Cl)cc1` gave AF4-AF9 inh -4, RAD54 inh 9, dFosB act-1 38*, RAD52 anneal inh -16, INS-1E GSIS act 4, DENV2 CPE rescue -1 and dFosB act-2 2.
`CN1c2ccc(-c3ccc(C#N)cc3)cc2[C@H]2[C@H](CCN2S(=O)(=O)c2cccc(F)c2)[C@H]1CO` gave AF4-AF9 inh 0, RAD54 inh 10, RAD52 anneal inh 18, INS-1E GSIS act -4 and DENV2 CPE rescue 4.
Screening C[C@@H]1CN([C@@H](C)CO)C(=O)Cc2cc(NC(=O)Cc3cn(C)c4ccccc34)ccc2O[C@H]1CN(C)S(=O)(=O)c1ccccc1 returned AF4-AF9 inh -2, RAD54 inh 4, RAD52 anneal inh -4, INS-1E GSIS act 5 and DENV2 CPE rescue -8.
Screening Cc1cccc(C(=O)Oc2coc(CSc3nnc(NC(=O)C4CC4)s3)cc2=O)c1 returned dFosB act-1 7 and INS-1E GSIS act -5.
Cc1cc(C)cc(C(=O)Nc2ccc(NC(=O)Cc3ccccc3)cc2)c1 was read as AF4-AF9 inh -1, RAD54 inh 11, dFosB act-1 43*, RAD52 anneal inh -4, INS-1E GSIS act 3, DENV2 CPE rescue 4 and dFosB act-2 5.
Screening C[C@@H]1CN([C@@H](C)CO)C(=O)c2cc(NC(=O)Cc3ccccc3)ccc2O[C@@H](C)CCCCO[C@H]1CN(C)Cc1ccncc1 returned INS-1E GSIS act -8.

Screening results from PubChem.
